“And” between values parts separate entries of the source, which are not always exact repeats. Equal entries are not always repeated. The whole screen tested about 360,000 compounds, of which about 2,800 (0.78%) were called active. The full list was thinned out, with actives kept by preference. A number with no mark means an inactive call. Rule as the data show it: active = inhibition above about 26%; inactive = the rest.
What follows are compounds tested on Nicotinate-nucleotide adenylyltransferase NadD (Staphylococcus aureus N315) (assay: inhibitors of S. aureus NadD, primary screen, biochemical, colorimetric, uHTS (AID 602399)). Details: purified NadD enzyme, colorimetric absorbance read-out; at 20 µM; stronger effect = higher value.

| Structure (SMILES) | inhibition |
| --- | --- |
| CCc1nc2oc3ccccc3c(=O)c2c(=O)n1Cc1ccc(OC)cc1 | 2.99% |
| O=C(Nc1ccc(OCCO)cc1)c1csc([C@H]2C[C@H](O)[C@@H](CO)O2)n1 | -8.65% |
| O=C1NC[C@H](Cc2ccc(O)cc2)N(C[C@H]2CCCN2C[C@H](Cc2ccccc2)N2C[C@H](Cc3ccccc3)N(CCc3ccccc3)C(=O)C2=O)C1=O | 24% |
| CC1=CC2=NC(=O)/C(=C/c3coc4ccccc4c3=O)C(=N)N2O1 | -6.03% |
| CCOC(=O)c1ccn(S(=O)(=O)c2ccc(C)cc2)c1-c1ccccc1 | -0.973% |
| COc1ccc([N+](=O)[O-])cc1NC(=O)c1ccc(N(Cc2ccccc2C)S(C)(=O)=O)cc1 | 11% |
| CCCOc1ccc(C2C(C(=O)c3ccc(C)o3)=C(O)C(=O)N2CCCn2ccnc2)cc1 (stereo not given) | 17.5% |
| CCCCC(=O)Nc1c2c(nn1-c1ccc([N+](=O)[O-])cc1)CS(=O)(=O)C2 | -6.61% |
| CC(=O)c1ccc(Nc2nc(C(N)c3ccccc3Cl)cs2)cc1 (stereo not given) | -4.95% |
| COc1cccc(-n2c(=S)sc3c(=O)n(-c4ccccc4C)c(SCC(=O)O)nc32)c1 | -0.498% |
| Cc1ccc(Cn2cc(CN3CC(N4CCN(C)CC4)CS3(=O)=O)nn2)cc1 (stereo not given) | -10.5% |
| COc1ccc(NC(=O)/C(C#N)=C\c2cc(OC)c(OCc3ccc(C(=O)O)cc3)cc2Br)cc1 | 30.5% (active) |
| CC(=O)N(c1ccc2oc(=O)sc2c1)S(=O)(=O)c1ccc(C)cc1 | -4.06% |
| CCCN(CCC)c1ccc(C(O)c2nnc(-c3ccccc3)o2)cc1 (stereo not given) | 3.67% |
| Cc1ccccc1NC(=O)c1ccc(COc2ccc3c(C)cc(=O)oc3c2)cc1 | 1.94% |
| O=C(Nc1ccc(S(=O)(=O)Nc2nccs2)cc1)c1cc(-c2ccncc2)nc2ccccc12 | 52.3% (active) |
| COc1ccc(CCNC(=O)CN2C(=O)CCSc3ccccc32)c(OC)c1 | -0.893% |
| Cc1nc(CC(=O)NNS(=O)(=O)c2ccc(F)c(Cl)c2)cs1 | -1.28% |
| COC(=O)c1sccc1NC(=O)CC1C(=O)NCCN1C(=O)Nc1ccc(F)cc1F (stereo not given) | -5.08% |
| CCC(=O)Nc1ccc2c(c1)nc(CCN1CCN(c3ccccn3)CC1)n2C | -0.459% |

| Structure (SMILES) | inhibition |
| --- | --- |
| Cc1noc(C)c1S(=O)(=O)Nc1ccc(C(=O)N2CCN(c3ccc(F)cc3)CC2)cc1 | 10.7% |
| COC(=O)c1cc(Oc2ccc(S(=O)(=O)N3CCOCC3)cc2[N+](=O)[O-])cc(C(=O)OC)c1 | 1.67% |
| CN1/C(=c2/s/c(=C3/C(=O)N(c4ccccc4)NC3=Nc3ccccc3)n(C)c2=O)C(C)(C)c2ccccc21 | 57.3% (active) |
| Nc1ccc2nc3c(=O)[nH]c(=S)[nH]c3nc2c1 | 70.1% (active) |
| CCCCCOC(=O)C1=C(C)Nc2nnnn2C1c1ccc(OC)c(OC)c1OC (stereo not given) | -2.88% |
| C=CC1=C(C(=O)O)N2C(=O)[C@@H](NC(=O)/C(=N/OCC(=O)O)c3csc(N)n3)[C@H]2SC1 | 94.8% (active) |
| CCOC(=O)C1=C(C)c2ccccc2OC1C(=O)OCC (stereo not given) | -1.62% |
| CCOC(=O)/C=c1\s/c(=C\c2ccc(C#N)cc2)c(=O)n1CC(=O)Nc1cccc(C)c1C | 32.6% (active) |
| Cc1occc1C(=O)NC1CCCN(Cc2ccc(CC(C)C)cc2)C1 (stereo not given) | -6.31% |
| CC(=O)Nc1ccc(C(=O)Nc2cccc(S(=O)(=O)NC3=NCCC3)c2)cc1 | 7.82% |
| O=C(COc1ccc(/C=N/NC(=O)c2ccc(O)cc2)cc1)Nc1ccc([N+](=O)[O-])cc1 | 71.1% (active) |
| CC1(Oc2cccc(F)c2)CCN(Cc2ccccc2OC(F)F)C1 (stereo not given) | -4.85% |
| Cc1cc(C(=O)OC(C)C(=O)NC2CCCCC2C)c(C)o1 (stereo not given) | -0.327% |
| Cc1cc(N=Nc2ccc3ccccc3c2)ccc1O | -20.6% |
| Cc1ccc(/C=C/C(=O)Nc2ccc([N+](=O)[O-])c(NC(=O)/C=C/c3ccc(C)o3)c2)o1 | 47.9% (active) |
| COc1ccc(C(=O)NNc2cc(C)nc(NNC(=O)c3ccc(OC)cc3)n2)cc1 | 3.2% |
| O=C(CNS(=O)(=O)c1ccc(Br)s1)N1CCN(C(=O)c2ccco2)CC1 | -0.302% |
| COc1ccccc1-n1c(SCC(=O)O)nc2sc3c(c2c1=O)CCC3 | -6.38% |
| O=C(O)c1ccc(NN=CC2=C(N3CCOCC3)/C(=C/c3ccccc3)CC2)cc1 | 19.5% |
| O=C(COC(=O)/C=C/c1cccc(Cl)c1)NCCc1ccccc1 | -11.9% |

| Structure (SMILES) | inhibition |
| --- | --- |
| CC(c1ccccn1)N(C)C(=O)c1ccc2nc(Cc3cccc(Cl)c3)oc2c1 (stereo not given) | -8.59% |
| O=C1/C(=C\c2ccc([N+](=O)[O-])cc2)CS(=O)(=O)C/C1=C/c1ccc([N+](=O)[O-])cc1 | 35.3% (active) |
| CCNC(=O)Nc1ccc(S(=O)(=O)Nc2cnc(C)nc2C)cc1 | 4.03% |
| O=S(=O)(c1ccc(Cl)cc1)N1CCCN(c2ccc(C(F)(F)F)cn2)CC1 | -6.85% |
| O=C(CSc1ncn[nH]1)Nc1nc(-c2cccc([N+](=O)[O-])c2)cs1 | -5.15% |
| O=C(COc1ccc([N+](=O)[O-])cc1)Nc1cccc(C(=O)Nc2ccccc2C(=O)O)c1 | -2.45% |
| O=C(CSc1nc(C2CC2)nc2ccccc12)Nc1cccc(O)c1 | 4.64% |
| COc1ccccc1/C=C/C=N/n1c(-c2ccc(Cl)cc2Cl)n[nH]c1=S | 28% (active) |
| O=C(O)c1ccc(COCC(F)(F)F)cc1 | 57.7% (active) |
| O=c1oc(-c2ccco2)nc2sc3c(c12)CCCCC3 | -5.51% |
| Clc1cccc(-c2nc3nc4ccccc4nc3n2Cc2ccco2)c1 | -0.737% |
| CN1CC(=O)N=C1N | -3.38% and -0.141% |
| O=C(Cc1ccc(-n2c(=O)[nH]c3ccccc3c2=O)cc1)N1CCN(c2cccc(Cl)c2)CC1 | 6.86% |
| CN(C)CCN1CCN(c2cc(-c3cccc(Cl)c3)nc3ccnn23)CC1 | -0.61% |
| CCOC(=O)C(C)n1nc(-c2ccccc2)c2ccccc2c1=O (stereo not given) | 4.56% |
| COC(=O)c1ccc(S(=O)(=O)N(CCO)Cc2ccccc2)n1C | -0.726% |
| Cc1cccc(NC(=O)CN2CCN(C(=O)C3CCN(C(=O)/C=C/c4ccccc4)CC3)CC2)c1C | 5.55% |
| COc1ccc(/C=C/C(=O)c2c(O)cc(OC)cc2OC)cc1 | -0.858% |
| CCOc1ccc(S(=O)(=O)N(CC(=O)NCC(F)(F)F)Cc2ccco2)cc1 | -2.92% |
| O=C(COC(=O)c1ccc(Oc2ccccc2)cc1)Nc1nnc(-c2ccccc2)o1 | 47.6% (active) |

From PubChem BioAssay AID602399 (Sanford-Burnham Center for Chemical Genomics, 2012)
